# Compounds without any hit were thinned out: in the full panel of roughly 83,000, 20% have a hit.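 Cells were grown in 96-well plates and exposed to the test compound at a single concentration for 48 hours; results are reported as percent growth, with values below 10 considered active.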 Unmarked numbers belong to inactive results. Active and inactive are the calls of the source.
# Assays:
# Test in all cases: NCI-60 one-dose screen, 48 h (100 = growth as untreated, 0 = no growth, -100 = all killed)
# Details in all cases: 10 µM unless noted
# T-47D breast = tested on: T-47D breast
# BT-549 breast = tested on: BT-549 breast
# MDA-MB-435 melanoma = tested on: MDA-MB-435 melanoma
# SW-620 colon = tested on: SW-620 colon
# MCF7 breast = tested on: MCF7 breast
# HCT-116 colon = tested on: HCT-116 colon
# HCC-2998 colon = tested on: HCC-2998 colon
# KM12 colon = tested on: KM12 colon
Compound,growth (T-47D breast),growth (BT-549 breast),growth (MDA-MB-435 melanoma),growth (SW-620 colon),growth (MCF7 breast),growth (HCT-116 colon),growth (HCC-2998 colon),growth (KM12 colon)
NS(=O)(=O)c1ccc(Nc2nc(N/N=C/c3ccc([N+](=O)[O-])cc3)nc(Nc3ccccc3)n2)cc1,14.1%,18.5%,33.2%,18.2%,9.76% (active),16.5%,19.6%,37.5%
N/C(=N\OC(=O)CSc1nc2ccccc2s1)c1ccc(Cl)cc1,96.6%,107%,101%,98%,97.4%,105%,105%,101%
C=CCn1c(SCC(=O)Nc2cccc(C(=O)/C=C/c3ccc(OC)c(OC)c3)c2)nc2ccccc2c1=O,79.9%,97.7%,101%,74.4%,45.4%,55.6%,100%,91.8%
CCN(CC)c1ccc2cc(C(=O)NCCOCCOCCOCCn3cc(CCC(=O)Nc4ccc(C(=O)c5ccc(NC(=O)OC(C)(C)C)cc5)cc4)nn3)c(=O)oc2c1,-8.51% (active),26.4%,62.4%,82.1%,44.1%,36.3%,96.8%,36.6%
O=C1c2c(c3c4cccnc4[nH]c3c3ccc4ccccc4c23)C(=O)N1CCN1CCCCC1,46.4%,84.4%,69%,41.3%,14.5%,36.9%,70%,99.6%
Cc1cn(-c2cc(NC(=O)c3cncc(C#Cc4cnc5ccc(O[C@@H]6CCOC6)nn45)c3)cc(C(F)(F)F)c2)cn1,-28.6% (active),-96% (active),-83.1% (active),6.01% (active),-52% (active),-95.7% (active),-13.7% (active),-21.5% (active)
Oc1ccccc1-c1nnc(SCc2ccc(O)c3ncccc23)n1-c1ccccc1,6.93% (active),25.2%,14.4%,14.9%,3.11% (active),12.6%,29%,15.4%
COc1ccc(S(=O)(=O)n2cc(C=O)c3ccccc32)c(OC)c1,65.6%,64.2%,29.6%,35.4%,25.5%,15.4%,110%,95.4%
C/C(=C(/C)C1CC1CCN(C(=O)c1ccccn1)S(=O)(=O)c1ccc(C)cc1)C1CCCCC1 (centres undefined),78.5%,120%,98.2%,103%,74.7%,90.1%,97.4%,98.6%
COCCOc1ccc(-c2csc(NC(=O)CN3CCN(CCO)CC3)n2)cc1NS(=O)(=O)c1cccc2c(N(C)C)cccc12,84.5%,96.1%,83%,93.4%,93.6%,10.8%,91.3%,97.4%
COc1cc(-c2nc(SCc3ccc(C)cc3)[nH]c(=O)c2C#N)ccc1OCc1ccccc1,109%,156%,98.2%,107%,94.5%,112%,117%,102%
C=CCn1c(SCC(=O)Nc2cccc(C(=O)/C=C/c3cccc([N+](=O)[O-])c3)c2)nc2ccccc2c1=O,79.1%,111%,98.4%,62%,33.2%,8.94% (active),101%,104%
IP(CCCSc1n(Cc2ccc3ccccc3c2)c(-c2ccccc2)c(-c2ccccc2)[n+]1Cc1ccc2ccccc2c1)(c1ccccc1)(c1ccccc1)c1ccccc1,2.62% (active),20%,14.9%,45.7%,9.71% (active),14.1%,24.3%,4.9% (active)
Cc1cc(-c2ccc3nc(N)sc3c2)nc2ccc3[nH]ncc3c12,58.5%,33%,-44.2% (active),15.7%,21%,21.8%,66.3%,34.6%
O=C(NCCCNc1cc(-c2cn(-c3ccccc3)nc2-c2cccc(O)c2)ccn1)Nc1ccc(F)cc1,11.3%,22%,-39.5% (active),13.5%,10.8%,10.4%,–,2.62% (active)
c1ccc(-c2c(-c3ccccc3)[n+](Cc3ccc4ccccc4c3)c(-c3ccccc3)n2Cc2ccc3ccccc3c2)cc1,-60.9% (active),-87.1% (active),-93.9% (active),-81.7% (active),-72.9% (active),-74.8% (active),-90.3% (active),-82.9% (active)
CCOC(=O)C1=C(C)Nc2nc3ccccc3n2C1c1ccccc1 (centres undefined),95.5%,101%,96.6%,87.8%,87.8%,69.1%,114%,98.1%
COc1ccc(S(=O)(=O)NCCCNc2nccc(-n3cnc4ccccc43)n2)cc1,66.3%,92.9%,98.7%,104%,85.1%,89.9%,111%,84.1%
O=C(O)CNS(=O)(=O)c1ccc(Oc2ccc(S(=O)(=O)NCC(=O)O)cc2)cc1,95.5%,115%,106%,102%,93.2%,103%,105%,98.4%
CN1CCN(Cc2ccc(NC(=O)c3cncc(C#Cc4cnc5ccc(O[C@H]6CCOC6)nn45)c3)cc2C(F)(F)F)CC1,16.2%,-33.9% (active),-86.8% (active),-32.4% (active),-62.6% (active),-88.1% (active),–,-52.3% (active)
CCOC(=O)/C=c1\sc2n(c1=O)C1C(NN=2)N(CC)C(=O)N1CC (centres undefined),84%,57.7%,-17.8% (active),31.7%,11%,28.8%,77.1%,36%
Cc1cc2nc(C(Cl)Cl)nc(-c3ccco3)n2n1,79.2%,93.3%,89.4%,54.1%,46%,74%,58.7%,25.4%
COc1cc([C@H]2OC[C@H]3[C@@H]2CO[C@@H]3c2ccc(O)c(OC)c2)ccc1O,97.2%,68.5%,107%,107%,96.1%,92.8%,96%,90.6%
COc1cnc2c(c1)C(=O)c1c-2n(CCCn2ccnc2)c(=O)c2cc(OC)c(OC)cc12,-61.3% (active),-0.217% (active),20.5%,-77.7% (active),-61.8% (active),-90.2% (active),24.6%,27.1%
COc1cc(O)c2c(c1)[C@H]1O[C@@H]1C[C@H](O)[C@H](O)C(=O)/C=C\C[C@H](C)OC2=O,30.1%,2.6% (active),19.2%,21.8%,43.3%,27.7%,65.1%,90.4%
C=C1C(=O)O[C@@H]2C[C@@H](C)CCC(=O)[C@](C)(OC(C)=O)C[C@H](OC(=O)/C(C)=C\C)[C@@H]12,39%,80.3%,65.9%,45.7%,35.1%,25.3%,–,91.6%
COc1cc2oc(-c3cccc(NC(=O)c4cc(NC(=O)[C@H](C)N)ccc4Cl)c3)cc(=O)c2c(OC)c1OC,67.9%,108%,105%,104%,91.4%,94.9%,100%,96.3%
C#C[C@]1(O)CC[C@H]2[C@@H]3CC=C4c5sc(Nc6ccc(OC)nc6)nc5CC[C@]4(C)[C@H]3CC[C@@]21C,21.2%,33.3%,48.1%,-20.8% (active),4.25% (active),-48.6% (active),65.5%,19.6%
O=C1CC2(CCOCC2)Oc2ncccc21,70.6%,105%,81.2%,-54.6% (active),12.7%,29%,25.1%,12.1%

# Source: PubChem BioAssay (NCI)
